Source: PMC7862700, “An all-to-all approach to the identification of sequence-specific readers for epigenetic DNA modifications on cytosine”

How the values were obtained:
Assay in all cases: DAPPL (digital affinity profiling via proximity ligation, sequencing); 10 mM Tris-HCl pH 7.5, 50 mM NaCl, 1 mM DTT, 4% glycerol, room temperature, 30 min; GST-TFs on glutathione beads, 16-mer random dsDNA library, 0.1% formaldehyde crosslink after washing; high values mean tight binding
FLI1 = molecular target: T1, FLI1 (Homo sapiens, UniProt Q01543 1-452); details: protein: recombinant; tags: N-terminal GST; dsDNA, one strand shown
T1 sequence: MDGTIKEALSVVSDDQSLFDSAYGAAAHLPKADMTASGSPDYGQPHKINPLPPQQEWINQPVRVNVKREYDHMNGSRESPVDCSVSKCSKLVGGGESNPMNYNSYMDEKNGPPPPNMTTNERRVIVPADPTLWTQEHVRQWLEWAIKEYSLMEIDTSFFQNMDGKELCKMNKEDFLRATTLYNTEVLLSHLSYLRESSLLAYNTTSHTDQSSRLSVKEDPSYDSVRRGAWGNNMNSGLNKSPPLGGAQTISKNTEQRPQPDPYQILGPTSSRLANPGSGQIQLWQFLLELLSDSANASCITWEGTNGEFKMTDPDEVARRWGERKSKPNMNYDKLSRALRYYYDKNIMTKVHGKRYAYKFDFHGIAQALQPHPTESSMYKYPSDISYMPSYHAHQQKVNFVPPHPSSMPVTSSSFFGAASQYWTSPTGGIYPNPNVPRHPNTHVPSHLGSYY
In short: (§1)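 Human transcription factors carrying a GST fusion were produced in yeast, bound to glutathione beads, tagged with DNA barcodes and pooled together with a tag-only sample. Each pool was held with 200 nmole of a random double-stranded 16-mer DNA library in Tris/NaCl/DTT/glycerol buffer for 30 min at room temperature, then washed, crosslinked in 0.1% formaldehyde, proximity-ligated with BsaI/T4 ligase (1 h, 37 °C), PCR-amplified and sequenced on an Illumina NextSeq500. Binding signal is the read frequency of each hexamer for a given factor divided by its frequency in the tag-only sample.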

ELK1 = molecular target: T2, ELK1 (Homo sapiens, UniProt P19419 1-428); details: protein: recombinant; tags: N-terminal GST; dsDNA, one strand shown
T2 sequence: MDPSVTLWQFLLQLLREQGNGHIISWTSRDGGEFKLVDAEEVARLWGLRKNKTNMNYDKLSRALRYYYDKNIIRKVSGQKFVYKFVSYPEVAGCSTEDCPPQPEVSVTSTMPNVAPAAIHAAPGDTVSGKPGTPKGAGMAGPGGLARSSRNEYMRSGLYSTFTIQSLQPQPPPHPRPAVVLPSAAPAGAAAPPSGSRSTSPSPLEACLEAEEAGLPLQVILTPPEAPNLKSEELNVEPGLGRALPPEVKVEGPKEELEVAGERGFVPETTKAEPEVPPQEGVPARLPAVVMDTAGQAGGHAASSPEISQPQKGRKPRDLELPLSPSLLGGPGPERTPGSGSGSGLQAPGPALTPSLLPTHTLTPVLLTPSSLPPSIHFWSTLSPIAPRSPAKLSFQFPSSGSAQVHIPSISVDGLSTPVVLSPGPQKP
In short: as §1

GABPA = molecular target: T3, GABPA (Homo sapiens, UniProt Q06546 1-454); details: protein: recombinant; tags: N-terminal GST; dsDNA, one strand shown
T3 sequence: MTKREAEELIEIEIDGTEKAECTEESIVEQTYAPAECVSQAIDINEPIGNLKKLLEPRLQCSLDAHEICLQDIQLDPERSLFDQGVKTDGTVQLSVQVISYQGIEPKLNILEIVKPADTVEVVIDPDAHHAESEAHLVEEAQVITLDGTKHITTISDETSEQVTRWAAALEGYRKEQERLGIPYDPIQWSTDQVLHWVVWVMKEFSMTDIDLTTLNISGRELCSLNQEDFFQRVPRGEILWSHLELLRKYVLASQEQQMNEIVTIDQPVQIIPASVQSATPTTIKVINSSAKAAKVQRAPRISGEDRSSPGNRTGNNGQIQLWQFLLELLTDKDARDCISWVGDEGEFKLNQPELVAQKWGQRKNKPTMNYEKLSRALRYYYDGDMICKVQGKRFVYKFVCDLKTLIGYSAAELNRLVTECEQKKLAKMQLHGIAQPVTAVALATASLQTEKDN
In short: as §1

ERG = molecular target: T4, ERG (Homo sapiens, UniProt P11308 1-479); details: protein: recombinant; tags: N-terminal GST; dsDNA, one strand shown
T4 sequence: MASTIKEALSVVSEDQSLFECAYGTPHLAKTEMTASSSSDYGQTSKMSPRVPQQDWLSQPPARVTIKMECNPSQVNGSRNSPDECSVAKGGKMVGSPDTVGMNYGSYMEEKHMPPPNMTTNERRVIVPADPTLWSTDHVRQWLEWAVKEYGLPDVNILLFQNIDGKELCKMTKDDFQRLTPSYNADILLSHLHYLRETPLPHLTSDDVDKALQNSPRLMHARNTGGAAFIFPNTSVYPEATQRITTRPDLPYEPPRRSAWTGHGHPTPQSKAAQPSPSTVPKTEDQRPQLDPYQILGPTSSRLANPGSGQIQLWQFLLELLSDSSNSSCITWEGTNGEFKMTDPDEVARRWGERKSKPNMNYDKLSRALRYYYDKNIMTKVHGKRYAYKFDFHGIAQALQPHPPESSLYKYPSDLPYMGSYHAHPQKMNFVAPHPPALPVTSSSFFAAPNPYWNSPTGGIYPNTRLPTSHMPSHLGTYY
In short: as §1

ELF1 = ELF1 (Homo sapiens, UniProt P32519 1-619); details: protein: recombinant; tags: N-terminal GST; dsDNA, one strand shown
Sequence of ELF1 (P32519 whole entry): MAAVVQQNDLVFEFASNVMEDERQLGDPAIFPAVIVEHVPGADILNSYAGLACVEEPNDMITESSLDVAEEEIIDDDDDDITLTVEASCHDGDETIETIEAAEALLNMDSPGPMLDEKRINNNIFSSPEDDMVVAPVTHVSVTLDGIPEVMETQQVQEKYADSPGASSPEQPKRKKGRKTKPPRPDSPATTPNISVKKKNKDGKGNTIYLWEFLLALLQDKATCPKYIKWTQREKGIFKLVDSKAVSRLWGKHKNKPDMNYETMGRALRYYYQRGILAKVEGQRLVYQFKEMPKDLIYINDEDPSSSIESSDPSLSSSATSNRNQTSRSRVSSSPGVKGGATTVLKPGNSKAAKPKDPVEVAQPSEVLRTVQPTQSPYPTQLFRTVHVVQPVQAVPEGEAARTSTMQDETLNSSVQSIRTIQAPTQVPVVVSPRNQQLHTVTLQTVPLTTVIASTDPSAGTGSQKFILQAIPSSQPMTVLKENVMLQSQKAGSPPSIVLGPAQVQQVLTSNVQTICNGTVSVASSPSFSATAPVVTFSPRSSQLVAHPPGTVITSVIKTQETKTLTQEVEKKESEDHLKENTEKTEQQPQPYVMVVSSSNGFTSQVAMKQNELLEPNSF
In short: as §1

EHF = molecular target: T5, EHF (Homo sapiens, UniProt Q9NZC4 1-300); details: protein: recombinant; tags: N-terminal GST; dsDNA, one strand shown
T5 sequence: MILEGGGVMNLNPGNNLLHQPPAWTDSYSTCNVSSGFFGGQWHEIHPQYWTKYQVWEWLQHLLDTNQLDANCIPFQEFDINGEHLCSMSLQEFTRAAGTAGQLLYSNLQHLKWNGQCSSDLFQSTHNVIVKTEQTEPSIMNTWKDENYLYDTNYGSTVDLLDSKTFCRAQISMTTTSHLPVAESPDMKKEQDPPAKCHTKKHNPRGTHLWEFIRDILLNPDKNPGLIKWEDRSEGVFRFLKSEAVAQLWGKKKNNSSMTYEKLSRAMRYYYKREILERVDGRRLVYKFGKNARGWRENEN
In short: as §1

SPI1 = SPI1 (Homo sapiens, UniProt P17947 1-270); details: protein: recombinant; tags: N-terminal GST; dsDNA, one strand shown
In short: as §1

SPIB = SPIB (Homo sapiens, UniProt Q01892 1-262); details: protein: recombinant; tags: N-terminal GST; dsDNA, one strand shown
Sequence of SPIB (Q01892 whole entry): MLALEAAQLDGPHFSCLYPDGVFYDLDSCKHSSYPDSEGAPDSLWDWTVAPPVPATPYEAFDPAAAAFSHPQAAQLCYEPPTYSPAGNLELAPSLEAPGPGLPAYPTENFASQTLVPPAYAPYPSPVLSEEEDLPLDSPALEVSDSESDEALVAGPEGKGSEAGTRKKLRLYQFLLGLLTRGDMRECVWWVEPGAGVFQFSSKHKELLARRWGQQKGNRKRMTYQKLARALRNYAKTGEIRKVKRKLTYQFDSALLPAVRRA
In short: as §1

ELK3 = molecular target: T6, ELK3 (Homo sapiens, UniProt P41970 1-407); details: protein: recombinant; tags: N-terminal GST; dsDNA, one strand shown
T6 sequence: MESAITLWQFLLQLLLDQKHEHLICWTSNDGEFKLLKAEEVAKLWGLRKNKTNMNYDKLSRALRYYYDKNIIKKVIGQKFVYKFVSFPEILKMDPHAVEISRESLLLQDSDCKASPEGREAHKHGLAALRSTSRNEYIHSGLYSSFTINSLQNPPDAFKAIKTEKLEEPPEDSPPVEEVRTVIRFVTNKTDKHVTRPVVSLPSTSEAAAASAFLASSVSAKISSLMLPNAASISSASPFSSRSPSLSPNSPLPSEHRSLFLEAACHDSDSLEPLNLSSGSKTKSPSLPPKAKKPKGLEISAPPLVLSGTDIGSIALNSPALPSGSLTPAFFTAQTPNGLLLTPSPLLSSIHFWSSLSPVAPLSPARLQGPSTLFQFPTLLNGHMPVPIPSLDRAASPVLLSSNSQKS
In short: as §1

FEV = molecular target: T7, FEV (Homo sapiens, UniProt Q99581 1-238); details: protein: recombinant; tags: N-terminal GST; dsDNA, one strand shown
T7 sequence: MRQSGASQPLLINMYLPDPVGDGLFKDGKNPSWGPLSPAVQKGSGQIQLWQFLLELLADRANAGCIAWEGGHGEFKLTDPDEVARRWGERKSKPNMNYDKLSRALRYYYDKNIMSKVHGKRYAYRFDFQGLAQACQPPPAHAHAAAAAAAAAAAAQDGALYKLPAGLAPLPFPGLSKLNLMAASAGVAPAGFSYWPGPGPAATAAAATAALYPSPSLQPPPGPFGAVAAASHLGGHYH
In short: as §1

ETV5 = ETV5 (Homo sapiens, UniProt P41161 1-510); details: protein: recombinant; tags: N-terminal GST; dsDNA, one strand shown
Sequence of ETV5 (P41161 whole entry): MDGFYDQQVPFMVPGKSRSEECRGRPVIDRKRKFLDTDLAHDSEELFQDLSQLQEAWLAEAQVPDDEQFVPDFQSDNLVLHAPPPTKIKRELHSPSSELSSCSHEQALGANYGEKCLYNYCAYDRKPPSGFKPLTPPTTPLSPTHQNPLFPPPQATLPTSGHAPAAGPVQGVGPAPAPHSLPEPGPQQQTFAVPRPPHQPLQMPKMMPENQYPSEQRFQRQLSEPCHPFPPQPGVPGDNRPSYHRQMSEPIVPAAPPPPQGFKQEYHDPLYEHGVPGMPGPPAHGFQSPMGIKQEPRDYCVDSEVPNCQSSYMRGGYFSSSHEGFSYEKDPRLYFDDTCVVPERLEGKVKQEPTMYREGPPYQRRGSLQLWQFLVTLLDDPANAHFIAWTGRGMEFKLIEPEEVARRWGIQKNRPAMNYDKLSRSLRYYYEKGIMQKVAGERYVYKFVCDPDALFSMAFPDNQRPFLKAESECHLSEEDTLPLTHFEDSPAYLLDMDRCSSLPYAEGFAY
In short: as §1

HSF1 = HSF1 (Homo sapiens, UniProt Q00613 1-529); details: protein: recombinant; tags: N-terminal GST; chain copies: 3; dsDNA, one strand shown
Sequence of HSF1 (Q00613 whole entry): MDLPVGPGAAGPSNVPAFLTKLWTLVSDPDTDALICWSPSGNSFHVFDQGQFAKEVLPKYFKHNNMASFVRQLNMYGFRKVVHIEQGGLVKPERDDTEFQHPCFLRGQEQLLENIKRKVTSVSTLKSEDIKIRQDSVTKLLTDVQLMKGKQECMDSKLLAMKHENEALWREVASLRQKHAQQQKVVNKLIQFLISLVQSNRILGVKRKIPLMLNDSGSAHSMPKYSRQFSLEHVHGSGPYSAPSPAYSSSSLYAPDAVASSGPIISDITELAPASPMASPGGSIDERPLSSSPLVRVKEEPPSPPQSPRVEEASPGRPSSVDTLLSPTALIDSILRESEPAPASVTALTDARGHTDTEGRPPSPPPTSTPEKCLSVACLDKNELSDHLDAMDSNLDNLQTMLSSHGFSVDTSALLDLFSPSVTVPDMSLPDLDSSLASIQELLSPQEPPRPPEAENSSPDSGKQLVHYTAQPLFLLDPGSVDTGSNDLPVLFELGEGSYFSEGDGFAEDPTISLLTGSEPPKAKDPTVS
In short: as §1

SPIC = molecular target: T8, SPIC (Homo sapiens, UniProt Q8N5J4 1-248); details: protein: recombinant; tags: N-terminal GST; dsDNA, one strand shown
T8 sequence: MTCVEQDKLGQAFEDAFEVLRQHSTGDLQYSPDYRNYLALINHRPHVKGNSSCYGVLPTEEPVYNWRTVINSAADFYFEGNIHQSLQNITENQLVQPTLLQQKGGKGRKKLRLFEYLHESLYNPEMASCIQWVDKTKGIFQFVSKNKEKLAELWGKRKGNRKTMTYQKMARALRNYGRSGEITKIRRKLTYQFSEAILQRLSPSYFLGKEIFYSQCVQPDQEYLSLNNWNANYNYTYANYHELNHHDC
In short: as §1

ELF4 = ELF4 (Homo sapiens, UniProt Q99607 1-663); details: protein: recombinant; tags: N-terminal GST; dsDNA, one strand shown
Sequence of ELF4 (Q99607 whole entry): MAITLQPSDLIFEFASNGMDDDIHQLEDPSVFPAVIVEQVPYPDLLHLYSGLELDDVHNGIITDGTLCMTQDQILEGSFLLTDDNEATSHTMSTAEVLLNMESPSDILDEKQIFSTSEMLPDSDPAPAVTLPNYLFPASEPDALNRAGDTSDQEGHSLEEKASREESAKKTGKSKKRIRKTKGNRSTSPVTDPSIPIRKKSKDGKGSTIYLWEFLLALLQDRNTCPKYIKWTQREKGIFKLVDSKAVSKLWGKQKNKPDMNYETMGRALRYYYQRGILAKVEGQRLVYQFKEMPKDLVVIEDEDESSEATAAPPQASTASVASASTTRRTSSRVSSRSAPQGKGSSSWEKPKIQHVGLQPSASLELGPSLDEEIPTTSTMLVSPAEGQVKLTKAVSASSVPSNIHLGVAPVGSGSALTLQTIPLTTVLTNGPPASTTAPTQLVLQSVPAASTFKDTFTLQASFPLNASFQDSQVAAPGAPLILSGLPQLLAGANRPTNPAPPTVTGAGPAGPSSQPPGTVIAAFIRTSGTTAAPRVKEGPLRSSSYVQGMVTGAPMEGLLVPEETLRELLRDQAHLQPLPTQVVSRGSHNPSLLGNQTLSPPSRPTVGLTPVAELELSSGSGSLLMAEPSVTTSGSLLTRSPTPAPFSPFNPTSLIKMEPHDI
In short: as §1

ELK4 = molecular target: T9, ELK4 (Homo sapiens, UniProt P28324-2 1-405); details: protein: recombinant; tags: N-terminal GST; dsDNA, one strand shown
T9 sequence: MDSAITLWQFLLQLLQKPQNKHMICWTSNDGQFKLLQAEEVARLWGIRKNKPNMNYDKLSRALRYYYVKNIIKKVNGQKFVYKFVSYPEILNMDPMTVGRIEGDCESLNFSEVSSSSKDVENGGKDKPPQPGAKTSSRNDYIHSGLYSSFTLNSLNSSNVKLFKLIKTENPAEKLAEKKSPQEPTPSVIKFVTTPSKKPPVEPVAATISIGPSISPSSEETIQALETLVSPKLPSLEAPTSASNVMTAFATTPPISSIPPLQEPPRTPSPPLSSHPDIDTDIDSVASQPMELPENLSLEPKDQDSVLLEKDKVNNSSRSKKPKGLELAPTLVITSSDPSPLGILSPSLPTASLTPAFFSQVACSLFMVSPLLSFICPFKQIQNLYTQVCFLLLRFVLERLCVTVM
In short: as §1

ETV2 = molecular target: T10, ETV2 (Homo sapiens, UniProt O00321 1-342); details: protein: recombinant; tags: N-terminal GST; dsDNA, one strand shown
T10 sequence: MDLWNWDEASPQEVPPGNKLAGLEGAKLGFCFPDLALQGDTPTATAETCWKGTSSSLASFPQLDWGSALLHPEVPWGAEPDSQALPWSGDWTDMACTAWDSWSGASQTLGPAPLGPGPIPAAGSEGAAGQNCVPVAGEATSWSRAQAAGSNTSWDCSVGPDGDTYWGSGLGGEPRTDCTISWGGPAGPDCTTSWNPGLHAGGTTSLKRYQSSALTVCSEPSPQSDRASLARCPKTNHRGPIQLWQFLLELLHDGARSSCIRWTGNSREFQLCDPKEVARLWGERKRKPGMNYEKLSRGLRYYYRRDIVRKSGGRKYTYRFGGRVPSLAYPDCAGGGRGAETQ
In short: as §1

ELF3 = molecular target: T11, ELF3 (Homo sapiens, UniProt P78545 1-371); details: protein: recombinant; tags: N-terminal GST; dsDNA, one strand shown
T11 sequence: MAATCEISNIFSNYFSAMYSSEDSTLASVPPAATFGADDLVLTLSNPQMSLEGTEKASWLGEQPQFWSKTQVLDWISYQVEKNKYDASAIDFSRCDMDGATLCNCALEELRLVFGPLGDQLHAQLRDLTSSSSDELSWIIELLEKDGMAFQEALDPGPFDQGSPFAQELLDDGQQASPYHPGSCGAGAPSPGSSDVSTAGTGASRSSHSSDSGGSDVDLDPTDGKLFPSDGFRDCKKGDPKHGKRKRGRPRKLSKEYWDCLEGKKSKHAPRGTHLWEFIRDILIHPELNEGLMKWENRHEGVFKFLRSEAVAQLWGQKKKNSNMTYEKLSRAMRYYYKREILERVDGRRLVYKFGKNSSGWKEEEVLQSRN
In short: as §1

ETV1 = ETV1 (Homo sapiens, UniProt P50549 1-477); details: protein: recombinant; tags: N-terminal GST; dsDNA, one strand shown
Sequence of ETV1 (P50549 whole entry): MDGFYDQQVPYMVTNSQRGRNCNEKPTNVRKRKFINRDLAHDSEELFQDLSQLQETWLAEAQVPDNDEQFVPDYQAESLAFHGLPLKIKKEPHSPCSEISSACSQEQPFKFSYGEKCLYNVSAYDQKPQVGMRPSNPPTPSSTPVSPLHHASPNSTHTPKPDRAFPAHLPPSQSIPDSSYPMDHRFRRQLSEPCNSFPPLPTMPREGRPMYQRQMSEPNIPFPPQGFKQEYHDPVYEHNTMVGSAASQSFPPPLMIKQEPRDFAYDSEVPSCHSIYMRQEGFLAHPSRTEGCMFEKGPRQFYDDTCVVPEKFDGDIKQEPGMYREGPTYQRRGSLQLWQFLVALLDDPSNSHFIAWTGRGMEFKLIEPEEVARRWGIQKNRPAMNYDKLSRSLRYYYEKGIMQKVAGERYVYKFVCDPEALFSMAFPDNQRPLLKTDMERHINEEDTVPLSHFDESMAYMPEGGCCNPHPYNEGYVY
In short: as §1

## GGCACT
FLI1
  binding signal: 1.24 fold enrichment (6-mer frequency, TF over GST control)
ELK1
  binding signal: 1.21 fold enrichment (6-mer frequency, TF over GST control)
GABPA
  binding signal: 1.28 fold enrichment (6-mer frequency, TF over GST control)
ERG
  binding signal: 1.22 fold enrichment (6-mer frequency, TF over GST control)
ELF1
  binding signal: 1.22 fold enrichment (6-mer frequency, TF over GST control)
EHF
  binding signal: 1.33 fold enrichment (6-mer frequency, TF over GST control)
SPI1
  binding signal: 1.35 fold enrichment (6-mer frequency, TF over GST control)
SPIB
  binding signal: 1.35 fold enrichment (6-mer frequency, TF over GST control)
ELK3
  binding signal: 1.27 fold enrichment (6-mer frequency, TF over GST control)
FEV
  binding signal: 1.46 fold enrichment (6-mer frequency, TF over GST control)
ETV5
  binding signal: 1.32 fold enrichment (6-mer frequency, TF over GST control)
HSF1
  binding signal: 1.03 fold enrichment (6-mer frequency, TF over GST control)
SPIC
  binding signal: 1.24 fold enrichment (6-mer frequency, TF over GST control)
ELF4
  binding signal: 1.26 fold enrichment (6-mer frequency, TF over GST control)
ELK4
  binding signal: 1.28 fold enrichment (6-mer frequency, TF over GST control)
ETV2
  binding signal: 1.19 fold enrichment (6-mer frequency, TF over GST control)
ELF3
  binding signal: 1.29 fold enrichment (6-mer frequency, TF over GST control)
ETV1
  binding signal: 1.38 fold enrichment (6-mer frequency, TF over GST control)
